Five compounds from PubChem BioAssay (EPA / NIEHS) can be followed below.

SMILES strings stand for the structures. Inconclusive results are not listed. Active and inactive are the calls of the source. How the source made its calls, unless noted: active means hit-call score of the fitted dose curve at least 0.9, where 1 is the maximum; inactive means score below 0.9.

For assay [1], the target named is Paired box protein Pax-6 (Homo sapiens) (UniProt P26367). Nature of the assay: ATG_Pax6_CIS: Attagene CIS-FACTORIAL HepG2 Assay for human Paired Box 6 (PAX6) (AID 2282956). The settings on record: HepG2 CIS-FACTORIAL PAX6 reporter transcription, RNA readout; actives raise or lower the signal. The gist of the method: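 Values derive from bidirectional curve fitting of reporter mRNA signal relative to DMSO. HepG2 cells bearing transfected cis-regulated MRTUs were exposed for 24 h; transcripts were read by RT-PCR and capillary electrophoresis.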
Chain of Paired box protein Pax-6 (Homo sapiens) (P26367 whole entry, looked up): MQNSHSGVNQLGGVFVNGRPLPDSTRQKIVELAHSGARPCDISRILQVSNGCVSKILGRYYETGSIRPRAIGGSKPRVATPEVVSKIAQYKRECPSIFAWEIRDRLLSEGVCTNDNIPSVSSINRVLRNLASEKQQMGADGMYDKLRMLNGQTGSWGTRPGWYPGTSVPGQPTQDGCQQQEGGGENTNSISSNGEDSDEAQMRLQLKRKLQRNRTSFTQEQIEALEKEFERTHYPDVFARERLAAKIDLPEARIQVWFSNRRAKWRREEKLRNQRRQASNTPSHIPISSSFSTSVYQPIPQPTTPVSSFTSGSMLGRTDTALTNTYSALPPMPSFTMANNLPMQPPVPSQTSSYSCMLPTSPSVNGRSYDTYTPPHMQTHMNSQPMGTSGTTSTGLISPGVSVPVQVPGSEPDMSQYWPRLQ

The nature of assay [2]: ATG_PXRE_CIS: Attagene CIS-FACTORIAL HepG2 Assay for human Pregnane X Receptor Element (PXRE) (AID 2282957). The settings on record: HepG2 Attagene CIS-FACTORIAL PXRE reporter, mRNA; actives raise or lower the signal. The gist of the method:
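Bidirectional activity, baselined to DMSO, derived from reporter mRNA fluorescence (RT-PCR plus capillary electrophoresis) in HepG2 cells bearing cis-promoter reporter units, 24 h exposure.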

A short description of assay [3]: ATG_PPRE_CIS: Attagene CIS-FACTORIAL HepG2 Assay for human Peroxisome Proliferator-activated Response Element (PPRE) (AID 2282958). Conditions: HepG2 PPRE cis-element reporter, Attagene transcription factor profiling; actives raise or lower the signal. In outline: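 HepG2 cells transiently transfected with multiplexed cis-element reporter units measure endogenous transcription factor activity. After 24 h compound exposure, reporter mRNA is quantified by RT-PCR, 6-FAM labeling, HpaI digestion and capillary electrophoresis; bidirectional fits are made against DMSO baseline.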

Assay [4] can be described thus: ATG_RORE_CIS: Attagene CIS-FACTORIAL HepG2 Assay for human RAR-related Orphan Receptor Element (RORE) (AID 2282959). The settings on record: HepG2 Attagene cis-factorial RORE reporter, mRNA; actives raise or lower the signal. The gist of the method: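 HepG2 cells transiently transfected with multiple cis-element reporter transcription units, exposed to chemical for 24 h. Reporter mRNA quantified by RT-PCR, 6-FAM primer-extension labeling, HpaI digestion and capillary electrophoresis; bidirectional fit versus DMSO baseline.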

The nature of assay [5]: ATG_Sox_CIS: Attagene CIS-FACTORIAL HepG2 Assay for human SRY-box transcription factor (SOX) (AID 2282960). Conditions: HepG2 Attagene cis-factorial SOX reporter, mRNA; actives raise or lower the signal. In outline: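 HepG2 cells transiently transfected with cis-element-driven multiple reporter transcription units, dosed 24 h; reporter mRNA measured by RT-PCR, FAM labelling, HpaI digestion and capillary electrophoresis. Bidirectional fit versus DMSO baseline.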

Assay [6] addresses Transcription factor Sp1 (Homo sapiens) (UniProt P08047). Nature of the assay: ATG_Sp1_CIS: Attagene CIS-FACTORIAL HepG2 Assay for human Specificity Protein 1 (Sp1) (AID 2282961). Conditions: HepG2 Sp1 cis-reporter transcription, actives raise or lower the signal. In outline:
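HepG2 cells transiently transfected with multiple reporter transcription units driven by cis-regulatory elements; Sp1-responsive reporter mRNA measured 24 h after dosing by RT-PCR and capillary electrophoresis fluorescence, fitted bidirectionally against DMSO baseline.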

Assay [7] can be described thus: ATG_SREBP_CIS: Attagene CIS-FACTORIAL HepG2 Assay for human Sterol Regulatory Element Binding (SREBP) (AID 2282962). The settings on record: HepG2 Attagene cis-factorial SREBP reporter, mRNA; actives raise or lower the signal. In outline: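 Values derive from bidirectional curve fitting with DMSO as baseline. The underlying measurement is reporter mRNA from cis-element-regulated units in transiently transfected HepG2, quantified by RT-PCR and capillary electrophoresis after 24 h exposure.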

Assay [8] deals with Signal transducer and activator of transcription 3 (Homo sapiens) (UniProt P40763). Nature of the assay: ATG_STAT3_CIS: Attagene CIS-FACTORIAL HepG2 Assay for human Signal Transducer and Activator of Transcription 3 (STAT3) (AID 2282963). Conditions: HepG2, Attagene cis-factorial STAT3 reporter transcription; actives raise or lower the signal. The gist of the method:
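Readout is reporter transcript quantified by RT-PCR and capillary electrophoresis, with 6-FAM primer extension and HpaI digestion. Total RNA is taken 24 h after dosing transiently transfected HepG2 carrying cis-regulated reporter units. Bidirectional fit against DMSO.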

Assay [9] is described as follows: ATG_TA_CIS: Attagene CIS-FACTORIAL HepG2 Assay for human TA Basal Promoter (AID 2282964). The settings on record: HepG2 Attagene CIS-factorial TA basal promoter reporter; actives raise or lower the signal. In outline:
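HepG2 cells transiently transfected with multiple reporter units under cis promoter elements, reporting endogenous transcription factor activity; this endpoint tracks the TA basal promoter as background control. Reporter mRNA after 24 h dosing measured by RT-PCR/capillary electrophoresis; bidirectional fits versus DMSO.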

A short description of assay [10]: ATG_TCF_b_cat_CIS: Attagene CIS-FACTORIAL HepG2 Assay for human T-Cell-Factor with beta-catenin (TCF/b-cat) (AID 2282965). Conditions: HepG2 TCF/beta-catenin cis-reporter transcription, actives raise or lower the signal. In outline: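 Endogenous transcription factor activity is captured through cis-promoter reporter constructs transiently introduced into human HepG2 liver cells. Induced reporter mRNA is measured after 24 h and fitted bidirectionally relative to DMSO.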

Assay [11] can be described thus: ATG_TAL_CIS: Attagene CIS-FACTORIAL HepG2 Assay for human TAL Basal Promoter (AID 2282966).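 Further: background control endpoint measuring basal TAL promoter reporter mRNA not a specific factor.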 The settings on record: HepG2 Attagene cis-factorial TAL promoter reporter; actives raise or lower the signal. In outline:
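Human hepatoma HepG2 cells, transfected with promoter-regulated reporter units, were treated 24 h. Reporter transcript levels, measured through RT-PCR and capillary electrophoresis, were fitted for gain or loss relative to DMSO.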

Assay [12] in a line: ATG_TGFb_CIS: Attagene CIS-FACTORIAL HepG2 Assay for human Transforming Growth Factor (TGF) (AID 2282967). The settings on record: HepG2 Attagene CIS TGFb reporter, mRNA transcription; actives raise or lower the signal. In outline: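 HepG2 cells transiently transfected with cis-promoter-driven multiple reporter units measure endogenous TF activity; reporter mRNA quantified at 24 h by RT-PCR, FAM labeling, HpaI digestion and capillary electrophoresis. Bidirectional fit vs DMSO.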

A short description of assay [13]: ATG_VDRE_CIS: Attagene CIS-FACTORIAL HepG2 Assay for human Vitamin D Receptor Element (VDRE) (AID 2282968). Conditions: HepG2 VDRE cis-reporter transcription, actives raise or lower the signal. The gist of the method:
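Readout is VDRE-driven reporter mRNA reflecting endogenous factor activity in human HepG2 cells, sampled 24 h post-dose. Quantification used labelled RT-PCR products separated by capillary electrophoresis; bidirectional analysis relative to DMSO.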

For assay [14], the target named is Estrogen receptor (Homo sapiens) (UniProt P03372). Nature of the assay: ATG_ERa_TRANS: Attagene TRANS-FACTORIAL HepG2 Assay for human Estrogen Receptor alpha (ERa) (AID 2282970; active means hit-call score of the fitted dose curve at least 0.9, where 1 is the maximum). Conditions: HepG2 Attagene TRANS ERa GAL4 reporter, mRNA. In outline:
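Signal derives from fluorescence of labelled reporter PCR fragments separated by capillary electrophoresis. HepG2 cells transiently carrying multiple GAL4-UAS reporter units were treated 24 hours, and induction above DMSO baseline was fitted as activity.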

Assay [15] has as its target X-box-binding protein 1 (Homo sapiens) (UniProt P17861). Nature of the assay: ATG_Xbp1_CIS: Attagene CIS-FACTORIAL HepG2 Assay for human X-box Binding Protein 1 (XBP1) (AID 2282972). Conditions: HepG2 XBP1 cis-element reporter, Attagene multiplex; actives raise or lower the signal. The gist of the method: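 Human hepatoma HepG2, cis-element reporter system, 24 h treatment; mRNA quantified by RT-PCR/CE fluorescence; fit relative to DMSO.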

Assay [16] in a line: ATG_PBREM_CIS: Attagene CIS-FACTORIAL HepG2 Assay for human Phenobarbital-responsive Enhancer Module (PBREM) (AID 2282955). The settings on record: HepG2 PBREM cis-reporter, Attagene multiplexed transcription; actives raise or lower the signal. The gist of the method:
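HepG2 cells transiently transfected with multiple cis-regulated reporter transcription units; endogenous factor activity at the PBREM element measured as reporter mRNA 24 h after dosing, via RT-PCR and capillary electrophoresis of fluorescent fragments; bidirectional fitting versus DMSO.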

Assay [17] can be described thus: ATG_M_19_TRANS: Attagene TRANS-FACTORIAL HepG2 Assay for M19 Transcription Factor (Internal Marker) (AID 2282974; active means hit-call score of the fitted dose curve at least 0.9, where 1 is the maximum). Conditions: HepG2 Attagene TRANS-FACTORIAL M19 internal marker reporter. The gist of the method: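 HepG2 cells transiently transfected with multiple GAL4-UAS reporter transcription units were exposed to chemicals for 24 h. Reporter mRNA was read by RT-PCR, 6-FAM primer extension, HpaI digestion and capillary electrophoresis; gain of signal fitted relative to DMSO.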

The nature of assay [18]: ATG_GAL4_TRANS: Attagene TRANS-FACTORIAL HepG2 Assay for GAL4 (Internal Marker) (AID 2282976; active means hit-call score of the fitted dose curve at least 0.9, where 1 is the maximum). Conditions: HepG2 Attagene TRANS GAL4 internal marker reporter. The gist of the method: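 Liver HepG2 line bearing multiplexed GAL4-UAS reporter constructs; 24 h chemical treatment. Transcripts were quantified as fluorescent fragments on capillary electrophoresis after RT-PCR and HpaI cut, with activity fitted upward from DMSO.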

The target of assay [19] is Nuclear receptor subfamily 1 group I member 3 (Homo sapiens) (UniProt Q14994). Nature of the assay: ATG_CAR_TRANS: Attagene TRANS-FACTORIAL HepG2 Assay for human Constitutive Androstane Receptor (CAR) (AID 2282969; active means hit-call score of the fitted dose curve at least 0.9, where 1 is the maximum;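 further: activators raise reporter mRNA above DMSO so AC50 marks induction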). The settings on record: HepG2 Attagene TRANS-FACTORIAL CAR reporter. In outline:
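Signal is reporter mRNA induction relative to DMSO, measured 24 h after dosing by RT-PCR with fluorescent primer extension and capillary electrophoresis. Human HepG2 liver cells carried transiently transfected chimeric NR-Gal4/GAL4-UAS reporter constructs.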

One may read the AC50 as the concentration giving half of the maximal activity seen.

Chain of Estrogen receptor (Homo sapiens) (P03372 whole entry, looked up, the tested form may be a part): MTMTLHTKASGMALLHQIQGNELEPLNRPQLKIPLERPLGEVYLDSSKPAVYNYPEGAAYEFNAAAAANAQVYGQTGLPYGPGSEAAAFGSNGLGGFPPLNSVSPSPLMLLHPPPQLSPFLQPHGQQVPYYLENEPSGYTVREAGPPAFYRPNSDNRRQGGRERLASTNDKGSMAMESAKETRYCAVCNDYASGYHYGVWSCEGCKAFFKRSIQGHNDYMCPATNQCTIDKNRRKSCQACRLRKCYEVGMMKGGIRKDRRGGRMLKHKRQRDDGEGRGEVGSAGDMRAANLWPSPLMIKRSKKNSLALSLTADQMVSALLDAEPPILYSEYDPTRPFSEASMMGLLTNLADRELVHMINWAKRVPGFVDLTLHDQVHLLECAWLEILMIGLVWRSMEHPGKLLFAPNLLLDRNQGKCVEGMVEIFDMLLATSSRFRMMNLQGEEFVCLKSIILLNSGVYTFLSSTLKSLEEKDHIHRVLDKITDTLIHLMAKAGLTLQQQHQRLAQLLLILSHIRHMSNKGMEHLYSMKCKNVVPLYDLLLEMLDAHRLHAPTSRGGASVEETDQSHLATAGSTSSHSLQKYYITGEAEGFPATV
Chain of Transcription factor Sp1 (Homo sapiens) (P08047 whole entry, looked up): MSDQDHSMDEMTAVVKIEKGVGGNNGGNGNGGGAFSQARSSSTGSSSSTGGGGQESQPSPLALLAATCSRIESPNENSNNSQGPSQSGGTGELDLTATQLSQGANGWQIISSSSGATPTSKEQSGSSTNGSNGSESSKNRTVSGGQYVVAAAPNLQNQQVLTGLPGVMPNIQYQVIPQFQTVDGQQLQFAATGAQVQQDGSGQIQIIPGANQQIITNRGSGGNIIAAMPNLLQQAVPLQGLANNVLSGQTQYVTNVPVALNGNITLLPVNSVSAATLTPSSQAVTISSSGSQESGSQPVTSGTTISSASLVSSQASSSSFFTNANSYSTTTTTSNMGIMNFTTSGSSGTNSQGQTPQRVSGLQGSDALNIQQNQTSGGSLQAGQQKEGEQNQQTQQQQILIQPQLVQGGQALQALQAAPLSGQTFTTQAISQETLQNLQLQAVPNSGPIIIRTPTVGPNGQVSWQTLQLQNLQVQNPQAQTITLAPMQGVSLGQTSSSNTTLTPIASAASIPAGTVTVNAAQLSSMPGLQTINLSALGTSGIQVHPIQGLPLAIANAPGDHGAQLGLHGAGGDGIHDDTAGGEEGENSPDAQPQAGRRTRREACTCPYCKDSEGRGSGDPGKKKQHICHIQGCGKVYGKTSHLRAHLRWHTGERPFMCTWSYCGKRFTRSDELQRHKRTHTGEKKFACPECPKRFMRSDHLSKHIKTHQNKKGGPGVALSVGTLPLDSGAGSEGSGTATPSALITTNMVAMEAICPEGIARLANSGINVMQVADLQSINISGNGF
Chain of X-box-binding protein 1 (Homo sapiens) (P17861 whole entry, looked up): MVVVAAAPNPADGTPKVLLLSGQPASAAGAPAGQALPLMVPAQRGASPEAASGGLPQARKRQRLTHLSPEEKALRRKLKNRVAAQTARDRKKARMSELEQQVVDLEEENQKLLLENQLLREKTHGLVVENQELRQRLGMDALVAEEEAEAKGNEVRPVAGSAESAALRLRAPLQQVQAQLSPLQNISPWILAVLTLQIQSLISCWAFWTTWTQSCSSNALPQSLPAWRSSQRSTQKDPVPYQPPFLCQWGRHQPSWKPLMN
Chain of Signal transducer and activator of transcription 3 (Homo sapiens) (P40763 whole entry, looked up): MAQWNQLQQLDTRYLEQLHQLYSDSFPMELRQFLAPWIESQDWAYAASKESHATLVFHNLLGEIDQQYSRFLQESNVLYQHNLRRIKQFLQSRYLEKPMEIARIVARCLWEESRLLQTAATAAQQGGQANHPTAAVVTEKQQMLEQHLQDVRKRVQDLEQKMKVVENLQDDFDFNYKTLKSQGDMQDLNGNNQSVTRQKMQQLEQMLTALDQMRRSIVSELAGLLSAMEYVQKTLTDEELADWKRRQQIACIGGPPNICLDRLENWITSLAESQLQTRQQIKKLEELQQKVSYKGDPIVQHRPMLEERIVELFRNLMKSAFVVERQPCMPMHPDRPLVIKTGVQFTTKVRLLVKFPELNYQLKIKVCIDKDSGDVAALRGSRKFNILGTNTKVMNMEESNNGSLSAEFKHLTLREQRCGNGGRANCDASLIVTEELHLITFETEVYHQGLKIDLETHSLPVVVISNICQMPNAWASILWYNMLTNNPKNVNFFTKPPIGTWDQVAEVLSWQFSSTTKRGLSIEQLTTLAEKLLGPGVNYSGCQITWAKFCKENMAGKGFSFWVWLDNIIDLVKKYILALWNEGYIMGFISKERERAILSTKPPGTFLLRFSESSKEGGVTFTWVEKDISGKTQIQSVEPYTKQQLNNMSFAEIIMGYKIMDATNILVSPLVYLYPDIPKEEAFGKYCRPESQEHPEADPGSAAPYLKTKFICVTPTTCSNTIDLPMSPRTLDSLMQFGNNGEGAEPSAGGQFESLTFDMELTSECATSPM
Chain of Nuclear receptor subfamily 1 group I member 3 (Homo sapiens) (Q14994 whole entry, looked up, the tested form may be a part): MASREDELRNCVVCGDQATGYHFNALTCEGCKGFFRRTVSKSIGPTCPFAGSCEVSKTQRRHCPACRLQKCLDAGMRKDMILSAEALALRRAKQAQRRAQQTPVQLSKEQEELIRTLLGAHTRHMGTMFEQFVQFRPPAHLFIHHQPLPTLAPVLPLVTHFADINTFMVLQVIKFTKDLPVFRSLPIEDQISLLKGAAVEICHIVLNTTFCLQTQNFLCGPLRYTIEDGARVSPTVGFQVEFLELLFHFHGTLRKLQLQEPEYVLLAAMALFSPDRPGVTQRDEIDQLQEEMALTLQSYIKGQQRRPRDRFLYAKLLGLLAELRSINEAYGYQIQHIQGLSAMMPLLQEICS

For the compound `CC1=C(C=O)C(C)(C)CCC1`, the result in [1], in [3], in assay [4], in [5], in [6] and in assay [7] was inactive. The compound was called inactive in assay [8], in assay [9], in assay [10], in assay [11], in assay [12] and in [13]. The outcome in assay [14] and in assay [15] was inactive. Moreover, the AC50 in assay [2] is 1.75 µM (active).
As for `[Na+]`, the result in assay [16], in [1], in [2], in assay [5], in [6] and in [8] was inactive. For the same compound, the outcome in assay [9], in assay [10], in assay [11], in assay [12], in [15] and in assay [17] was inactive. For the same compound, in assay [18], the outcome was inactive.
Take `CCCCCC(=O)O[C@]1(C(C)=O)CC[C@H]2[C@@H]3CCC4=CC(=O)CC[C@]4(C)[C@H]3CC[C@@]21C`: the concentration at half-maximal activity (AC50) in assay [1] was 22.8 µM (active); in assay [2] it was 0.239 µM (active); in assay [5], 59.6 µM (active); in [7], 33.2 µM (active); in assay [8], 33.2 µM (active); in assay [9] it was 60 µM (active). In addition, the figures for the AC50 in assay [11] and in assay [13] were 13.4 µM (active) and 61.2 µM (active), respectively. Further, the outcome in assay [3], in assay [4], in assay [6], in assay [10], in assay [12] and in assay [15] was inactive. The result in assay [17] and in assay [18] was inactive.
For `CCCCOCCOC(=O)c1ccccc1C(=O)OCCOCCCC`, the result in assay [16], in [1], in [3], in assay [4], in [5] and in assay [6] was inactive. The compound was called inactive in [7], in [8], in [9], in assay [11], in assay [12] and in [14]. Moreover, the result in assay [15] and in assay [17] was inactive. Besides, the AC50 in assay [13] was 11 µM (active).
With `OCCN1CCOCC1`, the result in assay [16], in assay [1], in assay [3], in [4], in assay [5] and in assay [6] was inactive. In addition, the call in assay [7], in assay [8], in assay [9], in assay [10], in [12] and in assay [19] was inactive. Further, the result in assay [15] and in assay [18] was inactive. The AC50 in assay [14] is 67.5 µM (active).
